Reference: PubChem BioAssay (NCATS)
Inconclusive results are not listed. Activity calls are given as the source filed them. The call rests on the fitted dose curve; in most records, active means well fitted curve in the direction sought with a large enough effect; inconclusive means small, poorly fitted or top-dose-only effect, or another doubt; inactive means no such curve, though single readings can be large; an effect the other way counts as inactive or inconclusive.

How the values were obtained:
[1] = Cellular Toxicity (caspase-3) HepG2 (AID 654);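 further: cells exposed to compound for 16 hours before reading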
Method in brief: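 Luminescent Caspase-Glo 3/7 readout after 16 hr compound exposure of human hepatocellular carcinoma HepG2 cells at 37 °C; qHTS concentration-response, normalized DMSO = 0%, 100 uM tamoxifen = 100%; AC50 by standard Hill equation.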

[2] = Cellular Toxicity (caspase-3) Jurkat (AID 655);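 further: cells exposed to compound for 16 h at 37 °C before reading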; further: potency means the concentration at half of the fitted maximal effect
Method in brief: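 Jurkat cells (5000/well) in complete medium exposed 16 h at 37 C; caspase-3/7 activity read by Caspase-Glo luminescence after 20 min at room temperature. Normalized to DMSO and 100 uM tamoxifen; AC50 from Hill fits.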

[3] = Cellular Toxicity (caspase-3) HUV-EC-C (AID 656)
Method in brief: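 HUV-EC-C cells (1000/well) in complete medium, compound-treated 16 h at 37 °C; caspase-3/7 activity read by Caspase-Glo 3/7 luminescence. Normalized to DMSO (basal) and 100 uM tamoxifen (100%); AC50 from Hill-equation concentration-response fits.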

[4] = Cellular Toxicity (caspase-3) SHSY5Y (AID 657); further: potency means the concentration at half of the fitted maximal effect
Method in brief: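 SH-SY5Y human neuroblastoma cells, 1500/well, exposed to compound for 16 hours at 37 °C in complete medium. Caspase-3/7 activity read by Caspase-Glo luminescence after 1 hr at room temperature, normalized to DMSO and 10 uM staurosporine; AC50 from Hill fit.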

[5] = Cellular Toxicity (caspase-3) BJ (AID 658)
Method in brief: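 Caspase-Glo 3/7 luminescence, read 1 hr after reagent at room temperature, in normal BJ fibroblasts exposed 16 hours at 37 °C. AC50 values from Hill-equation concentration-response, scaled between DMSO basal and 10 uM staurosporine as 100%.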

[6] = Cellular Toxicity (caspase-3) MRC-5 (AID 659)
Method in brief: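 Luminescent Caspase-Glo 3/7 read-out (1 h, room temperature) after a 16 h, 37 °C compound exposure of MRC-5 lung fibroblasts at 1500 cells/well. Concentration-response AC50 from Hill equation; 0% DMSO, 100% 10 uM staurosporine.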

[7] = Cellular Toxicity (caspase-3) SK-N-SH (AID 661)
Method in brief: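 Luminescent Caspase-Glo 3/7 read-out after 16 hr compound exposure of SK-N-SH neuroblastoma cells at 37 °C. Signal increase normalized to DMSO (basal) and 10 uM staurosporine (100%); AC50 from Hill equation fits of qHTS concentration-response data.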

[8] = Cellular Toxicity (caspase-3) H-4-II-E (AID 663); conditions: Potency: caspase-3 activation; further: potency means the concentration at half of the fitted maximal effect;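 on caspase-3 activation: cells exposed to compound for 16 hr before readout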
Method in brief: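 Caspase 3/7 activation measured by luminescent aminoluciferin substrate cleavage after 16 hr compound treatment of H-4-II-E cells in complete medium. Increase normalized between DMSO (basal) and 100 uM tamoxifen (100%); Hill-equation AC50 from concentration-response.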

[9] = Cellular Toxicity (caspase-3) Hek293 (AID 664);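 further: cells exposed to compound for 16 h at 37 °C before readout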
Method in brief: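 Luminescent Caspase-Glo 3/7 readout (aminoluciferin release) in HEK293 cells after 16 h compound treatment, 37 °C. Normalization: DMSO = basal, 100 uM tamoxifen = 100% stimulation. Concentration-response fitted with standard Hill equation for AC50.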

[10] = Cellular Toxicity (caspase-3) N2a (AID 665);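 further: compound exposure lasted 16 h at 37 °C before readout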
Method in brief: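 Luminescent Caspase-Glo 3/7 readout in N2a mouse neuroblastoma cells after 16 h compound exposure at 37 °C. Signal scaled to DMSO (basal) and 10 uM staurosporine (100%). Concentration-response fitted with Hill equation for AC50.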

[11] = Cellular Toxicity (caspase-3) NIH 3T3 (AID 666); further: potency means the concentration at half of the fitted maximal effect
Method in brief: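 NIH 3T3, 1000 cells/well, 5 hr settle then 16 hr compound at 37°C; Caspase-Glo 3/7, 20 min RT, luminescence. DMSO = basal, 100 uM tamoxifen = 100%. Hill-equation AC50, qHTS.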

[12] = Cellular Toxicity (caspase-3) Renal Proximal Tubule (AID 667);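 further: cells exposed to compound for 16 hours at 37 °C before detection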
Method in brief: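 Freshly isolated primary rat kidney proximal tubule cells, 1000/well, treated 16 hr at 37 °C, then Caspase-Glo 3/7 luminescence after 1 hr. Normalized to DMSO and 10 uM staurosporine; AC50 from Hill fit.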

[13] = molecular target: Cytochrome P450 3A4 (Homo sapiens) (UniProt P08684); assay: qHTS Assay for Inhibitors and Substrates of Cytochrome P450 3A4 (AID 884); further: nearly all actives have a fitted effect of over 50% in size; further: potency means the concentration at half of the fitted maximal effect
Method in brief: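 Luminescent readout of luciferin produced by CYP3A4 (20 nM) dealkylation of Luciferin-PPXE, 25 uM (its KM). NADPH-driven reaction ran 60 min at RT after 10 min compound preincubation; data scaled to 57 uM ketoconazole as 100% inhibition.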

[14] = molecular target: Cytochrome P450 2C9 (Homo sapiens) (UniProt P11712); assay: qHTS Assay for Inhibitors and Substrates of Cytochrome P450 2C9 (AID 883); further: nearly all actives have a fitted effect of over 60% in size; further: potency means the concentration at half of the fitted maximal effect
Method in brief: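 Turnover of Luciferin-H (100uM, KM) by 10nM human CYP2C9 was measured over 60 min at 37C with NADPH regeneration; inhibitors and some substrates reduce luminescence. Data normalized to sulphaphenazole 57uM.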

[15] = molecular target: Cytochrome P450 2C19 (Homo sapiens) (UniProt P33261); assay: qHTS Assay for Inhibitors and Substrates of Cytochrome P450 2C19 (AID 899); further: potency means the concentration at half of the fitted maximal effect; nearly all actives have a fitted effect of over 60% in size
Method in brief: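 Reactions contain 5nM enzyme, 10uM Luciferin-H EGE (KM) and 50mM KPO4; compound preincubates 10 min at 37C, NADPH regeneration starts turnover for 60 min. Luminescence after detection reagent gives activity.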

[16] = molecular target: Guanine nucleotide-binding protein G(i) subunit alpha-1 (Homo sapiens) (UniProt P63096); assay: qHTS Assay for Inhibitors of RGS12 GoLoco Motif Activity (Green Fluorophore) (AID 879);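 further: negative values mean loss of peptide binding seen as reduced polarization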
Method in brief: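 A drop in FITC polarization marked displacement of the FITC-tagged RGS12 GoLoco peptide (10 nM) from Gαi1 (50 nM). Compounds were incubated 10 min at room temperature in Tris pH 7.5 buffer containing 150 mM NaCl, 0.1 mM GDP and 0.05% NP40; unlabeled peptide titration served as control.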

[17] = molecular target: Cytochrome P450 3A4 (Homo sapiens) (UniProt P08684); assay: qHTS Assay for Activators of Cytochrome P450 3A4 (AID 885); further: nearly all actives have a fitted effect of over 65% in size; further: potency means the concentration at half of the fitted maximal effect
Method in brief: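 Using 20nM recombinant human CYP3A4 in potassium phosphate (200mM), substrate Luciferin-PPXE at 25uM, luminescent luciferin detection followed a 60-min RT NADPH reaction; data scaled to 57 uM ketoconazole.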

[18] = molecular target: Cytochrome P450 2D6 (Homo sapiens) (UniProt P10635); assay: qHTS Assay for Inhibitors and Substrates of Cytochrome P450 2D6 (AID 891); further: potency means the concentration at half of the fitted maximal effect; nearly all actives have a fitted effect of over 60% in size
Method in brief: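 Luminescent read-out of luciferin formed by 5 nM human CYP2D6 demethylating 30 uM Luciferin-ME EGE (Km level) over 60 min at room temperature after NADPH regeneration addition. Data normalized to full inhibition by 1.43 uM quinidine.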

Measured: Potency

Cytochrome P450 3A4 (Homo sapiens), sequence (P08684 whole entry, looked up): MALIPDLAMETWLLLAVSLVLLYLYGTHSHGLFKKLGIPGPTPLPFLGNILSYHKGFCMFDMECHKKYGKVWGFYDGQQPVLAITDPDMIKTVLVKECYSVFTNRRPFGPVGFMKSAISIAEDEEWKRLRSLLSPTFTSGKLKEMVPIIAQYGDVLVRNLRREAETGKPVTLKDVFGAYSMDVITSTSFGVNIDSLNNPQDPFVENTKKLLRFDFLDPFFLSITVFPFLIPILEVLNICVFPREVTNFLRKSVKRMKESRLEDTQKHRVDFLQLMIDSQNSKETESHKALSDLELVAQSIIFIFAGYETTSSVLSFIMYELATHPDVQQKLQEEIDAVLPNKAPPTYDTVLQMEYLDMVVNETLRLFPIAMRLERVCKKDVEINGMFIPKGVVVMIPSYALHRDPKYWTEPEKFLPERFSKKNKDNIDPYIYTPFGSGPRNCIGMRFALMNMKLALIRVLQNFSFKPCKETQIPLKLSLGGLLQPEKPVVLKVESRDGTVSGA
Cytochrome P450 2D6 (Homo sapiens), sequence (P10635 whole entry, looked up): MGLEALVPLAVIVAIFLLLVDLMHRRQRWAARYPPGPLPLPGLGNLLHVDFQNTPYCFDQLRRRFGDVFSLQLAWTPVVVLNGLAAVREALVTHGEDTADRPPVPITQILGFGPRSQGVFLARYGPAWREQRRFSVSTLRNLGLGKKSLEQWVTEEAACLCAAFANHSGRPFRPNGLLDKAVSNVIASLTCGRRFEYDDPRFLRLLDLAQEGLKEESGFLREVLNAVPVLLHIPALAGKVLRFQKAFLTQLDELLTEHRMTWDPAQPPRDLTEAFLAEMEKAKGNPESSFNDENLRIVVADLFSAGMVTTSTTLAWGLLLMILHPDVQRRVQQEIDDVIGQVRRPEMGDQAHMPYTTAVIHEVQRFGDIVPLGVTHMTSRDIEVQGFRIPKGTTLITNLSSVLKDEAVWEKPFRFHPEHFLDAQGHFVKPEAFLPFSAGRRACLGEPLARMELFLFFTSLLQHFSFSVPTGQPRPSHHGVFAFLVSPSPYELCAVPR
Cytochrome P450 2C9 (Homo sapiens), sequence (P11712 whole entry, looked up): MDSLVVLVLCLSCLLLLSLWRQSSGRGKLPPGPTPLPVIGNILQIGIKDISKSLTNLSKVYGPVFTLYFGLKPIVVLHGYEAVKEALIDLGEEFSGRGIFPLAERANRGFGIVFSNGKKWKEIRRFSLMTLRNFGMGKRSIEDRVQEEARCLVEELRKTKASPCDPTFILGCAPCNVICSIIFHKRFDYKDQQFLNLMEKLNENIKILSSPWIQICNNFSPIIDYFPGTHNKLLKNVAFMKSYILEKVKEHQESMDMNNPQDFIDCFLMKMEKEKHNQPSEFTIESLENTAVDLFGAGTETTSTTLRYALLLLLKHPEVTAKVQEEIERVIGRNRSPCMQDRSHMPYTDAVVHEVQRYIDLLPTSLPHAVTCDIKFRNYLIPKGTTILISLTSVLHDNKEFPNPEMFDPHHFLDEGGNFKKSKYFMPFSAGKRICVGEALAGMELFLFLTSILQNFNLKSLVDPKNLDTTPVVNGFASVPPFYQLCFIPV
Cytochrome P450 2C19 (Homo sapiens), sequence (P33261 whole entry, looked up): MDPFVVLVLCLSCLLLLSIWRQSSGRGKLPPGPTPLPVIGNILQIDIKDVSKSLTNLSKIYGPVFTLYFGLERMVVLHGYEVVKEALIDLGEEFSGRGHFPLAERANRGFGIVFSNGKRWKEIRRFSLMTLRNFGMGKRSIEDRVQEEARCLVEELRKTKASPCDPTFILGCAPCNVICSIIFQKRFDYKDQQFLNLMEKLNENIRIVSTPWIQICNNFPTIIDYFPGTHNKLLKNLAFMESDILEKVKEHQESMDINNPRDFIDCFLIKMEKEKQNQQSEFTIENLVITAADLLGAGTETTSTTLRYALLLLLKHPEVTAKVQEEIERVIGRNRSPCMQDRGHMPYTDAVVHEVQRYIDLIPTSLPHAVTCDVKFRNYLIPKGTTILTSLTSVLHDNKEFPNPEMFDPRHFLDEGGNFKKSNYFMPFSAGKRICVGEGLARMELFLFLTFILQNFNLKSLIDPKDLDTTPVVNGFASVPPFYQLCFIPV
Guanine nucleotide-binding protein G(i) subunit alpha-1 (Homo sapiens), sequence (P63096 whole entry, looked up): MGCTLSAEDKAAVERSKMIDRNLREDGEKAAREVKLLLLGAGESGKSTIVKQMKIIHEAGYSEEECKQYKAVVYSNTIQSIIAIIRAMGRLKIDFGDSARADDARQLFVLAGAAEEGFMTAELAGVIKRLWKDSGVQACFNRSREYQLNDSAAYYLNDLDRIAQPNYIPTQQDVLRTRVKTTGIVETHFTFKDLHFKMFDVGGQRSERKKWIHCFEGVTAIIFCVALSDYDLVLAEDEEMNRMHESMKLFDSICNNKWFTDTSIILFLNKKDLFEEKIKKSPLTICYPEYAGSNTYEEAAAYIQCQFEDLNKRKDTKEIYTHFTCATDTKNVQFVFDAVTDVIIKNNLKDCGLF

C1=CC2C3C=CC(C3)C2C1 (stereo unspecified)
not listed: [14] | [15] | [16] | [17] | [18]
inactive: all other assays above

C1N2CN3CN1CN(C2)C3
inactive: [13]

Brc1ccccc1-c1ccccc1
not listed: [14] | [15] | [16] | [17] | [18]
inactive: all other assays above

C[C@@H](C1=C(CCN(C)C)Cc2ccccc21)c1ccccn1
active: [14] 0.501 µM | [15] 2.51 µM

O=[N+]([O-])c1ccc(-c2nc(-c3ccc(F)cc3)c(-c3ccncc3)[nH]2)cc1
active: [13] 0.158 µM
inactive: [16] | [17]

CC(=O)OCC[N+](C)(C)C
inactive: [13]

CCN(CC)CCOc1ccc(/C(=C(\Cl)c2ccccc2)c2ccccc2)cc1
active: [18] 5.01 µM
inactive: [14] | [13]

CC(C)C(C)(C)C(C)(C)C(C)(C)S
not listed: [14] | [15] | [16] | [17] | [18]
inactive: all other assays above

Nc1c2ccccc2nc2ccccc12
active: [2] 31.6 µM | [4] 39.8 µM | [8] 31.6 µM | [11] 39.8 µM
inactive: [3] | [6] | [12]

COC(=O)c1c(Cl)c(Cl)c(C(=O)OC)c(Cl)c1Cl
inactive: [13]

Nc1ccc(O)cc1
inactive: [1] | [2] | [3] | [5] | [6] | [7] | [9] | [10] | [11]

Nc1ncnc2nc[nH]c12
inactive: [13]

O=C(O)Cc1ccc(OCCNC[C@H](O)c2ccccc2)cc1
inactive: [13]

O=C(Oc1ccccc1)c1ccccc1O
not listed: [12] | [14] | [15] | [16] | [17] | [18]
inactive: all other assays above

Cc1nn(-c2ccccc2)c(C)c1/C=N/N1CCN(Cc2ccccc2)CC1
inactive: [13]
active: [17] 10 µM

c1ccc2occc2c1
not listed: [14] | [15] | [16] | [17] | [18]
inactive: all other assays above

OC(CCCN1CCCCC1)(c1ccccc1)c1ccccc1
active: [18] 0.126 µM

Cc1ccc2c(Cl)cc(Cl)c(O)c2n1
inactive: [13]

CCCCC(CC)COC(=O)c1ccccc1C(=O)O (stereo unspecified)
not listed: [14] | [15] | [16] | [17] | [18]
inactive: all other assays above

CC(=O)OC/C=C(C)/C=C/C=C(C)/C=C/C1=C(C)CCCC1(C)C
not listed: [9] | [13] | [14] | [15] | [16] | [17] | [18]
inactive: all other assays above

CCCCCCCCCCCCCCCC[n+]1ccccc1
inactive: [3] | [4] | [9] | [11] | [12]

Cc1cc(C(C)(C)C)c(O)c(C(C)(C)C)c1
not listed: [9] | [14] | [15] | [16] | [17] | [18]
inactive: all other assays above

CC(C)(c1ccc(O)cc1)c1ccc(O)cc1
not listed: [13] | [14] | [15] | [16] | [18]
inactive: all other assays above
